Here are results for 96 compounds from PubChem BioAssay AID731 (The Scripps Research Institute Molecular Screening Center, 2007).

Structures are written as SMILES. Hit rate of the full screen: of about 200,000 compounds, about 520 (0.26%) were called active. The entries come from a sample that favours actives as a whole. A number with no mark means an inactive call. No stated cut-off is given here; in the data, active means activation above about 23%; inactive means the rest.

Peroxisome proliferator-activated receptor gamma (Homo sapiens), sequence (P37231 whole entry, looked up): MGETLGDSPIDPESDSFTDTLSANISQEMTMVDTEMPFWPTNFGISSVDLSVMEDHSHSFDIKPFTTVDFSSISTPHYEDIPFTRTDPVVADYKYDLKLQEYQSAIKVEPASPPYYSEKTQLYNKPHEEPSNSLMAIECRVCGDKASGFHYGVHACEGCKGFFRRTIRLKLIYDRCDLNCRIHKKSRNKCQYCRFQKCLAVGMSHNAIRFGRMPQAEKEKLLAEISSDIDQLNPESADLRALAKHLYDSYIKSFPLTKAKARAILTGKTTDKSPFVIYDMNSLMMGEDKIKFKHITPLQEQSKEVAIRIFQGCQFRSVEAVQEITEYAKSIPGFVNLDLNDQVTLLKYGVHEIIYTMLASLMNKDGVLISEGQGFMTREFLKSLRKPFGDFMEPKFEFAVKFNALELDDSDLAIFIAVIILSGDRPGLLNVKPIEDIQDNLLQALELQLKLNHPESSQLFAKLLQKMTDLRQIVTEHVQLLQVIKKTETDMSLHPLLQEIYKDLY

The test addresses Peroxisome proliferator-activated receptor gamma (Homo sapiens) (UniProt P37231). Kind of test: PPARgamma agonists recruiting SRC-3 coactivator, primary screen, biochemical (AID 731).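 Further: 0% = DMSO and 100% = reference agonist.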 The settings on record: biochemical PPARgamma/SRC-3 coactivator recruitment assay; at 8 µM; hits give high values.
As to `CN(C)c1nnnn1-c1ccc(Cl)cc1`, the activation was -1.68%.
The result for `O=C(NCc1cccs1)C1CCN(S(=O)(=O)c2ccc(Cl)cc2)CC1` reads 0.55%; that for `COc1ccc2c(Cl)c(C(=O)NCc3ccco3)sc2c1`, -2.31%; that for `CCOC(=O)C1CCN(C(=O)c2ccccc2N(C)S(=O)(=O)c2ccccc2)CC1`, 0.82%.
Take `CCc1nnc(NC(=O)Cc2cccs2)s1`: the activation was 0.13%.
The result for `Cc1cccc(N2C(=O)CC(SC(N)=Nc3ccccc3)C2=O)c1` (stereo unspecified) reads -7.93%; that for `[O-][n+]1onc2c1CCc1[nH]c(-c3ccccc3)nc1-2`, 0.76%.
Take `COc1ccc2c(Cl)c(-c3nnco3)sc2c1`: the activation is 33.2% (active).
As to `CCn1c(=O)cc(SCC(=O)NCCC2=CCCCC2)c2ccccc21`, the activation was 10.5%.
The result for `Cc1ccc(CN(C)CC(=O)Nc2cccc([N+](=O)[O-])c2)o1` reads -1.37%.
As to `CCOC(=O)N1CCC(NC(=O)COc2cc(=O)n(C)c3ccccc23)CC1`, the activation was -2.51%.
As for `Cn1c(=O)cc(SCC(=O)N2CCN(C(=O)c3ccco3)CC2)c2ccccc21`, the figure is 82.2% (active); as for `COC(C(=O)NCc1ccccc1C)c1ccccc1` (stereo unspecified), -1.48%; as for `CCOc1ccc(/C=N/NC(=O)C(C)Sc2ccccn2)cc1OCC` (stereo unspecified), 4.85%.
As for `CC(C)Cn1c(N2CCN(C(=O)/C=C/c3ccccc3)CC2)nc2ccccc21`, the activation is 9.26%.
In the case of `Cc1ccc(N2C(=O)C3C(c4ccccc4)(C2=O)C3(c2ccccc2)c2ccccc2)cc1` (stereo unspecified), the activation was -5.3%.
Consider `CC(C)[C@H](NC(=O)c1ccc(F)cc1)C(=O)OCC(=O)NC(=O)c1cccn1C`, for which the activation is 1.86%.
For the compound `Cc1ccc(-c2cc(C(=O)N/N=C/C=C/c3ccccc3)n[nH]2)o1`, the activation is -0.56%.
As to `CC1CC(C)CN(CCC(=O)Nc2ccc3c(c2)CCC3)C1` (stereo unspecified), the activation was 6.43%.
As to `COCCNC(=O)CCCn1c(=O)c2ccccc2n(Cc2cccc([N+](=O)[O-])c2)c1=O`, the activation is 2.44%.
For the compound `COc1cc(C(=S)N2CCOCC2)ccc1O`, the activation was 6.53%.
With `O=C(NCc1ccccc1)C1=C[C@@H](C2CCCCC2)C[C@@H](OCc2ccc(CO)cc2)O1`, the activation was -1.47%.
As for `Fc1ccc(COc2cccc(-c3n[nH]c(=S)o3)c2)cc1`, the figure is 29.3% (active); as for `CC(=O)Oc1ccc2c(C)c(CC(C)O)c(=O)oc2c1` (stereo unspecified), -4.46%; as for `Cc1ccc(NC(=O)OCc2cncs2)cc1`, 3.15%.
With `CC(=O)N1CC(C)c2scc(C)[n+]2-c2ccccc21` (stereo unspecified), the activation was 0.84%.
Consider `Cc1c(Cc2ccccc2)c(=O)oc2cc(OCC(N)=O)ccc12`, for which the activation was 1.07%.
For the compound `Cc1nc(SCC(=O)N2CC(=O)Nc3ccccc32)c2c(C)c(C)sc2n1`, the activation is 7.47%.
Regarding `Cc1ccc(-c2nc(C)sc2CC(=O)O)cc1`, the activation is 1.18%.
In the case of `O=C(NC(=S)Nc1cccc(-c2ccc(CO)o2)c1)c1cccs1`, the activation is 9.26%.
As for `O=C(Cc1ccccc1)NNS(=O)(=O)c1ccc([N+](=O)[O-])cc1`, the activation is 1.7%.
For `C/C(=C\c1ccccc1)C1NC(=O)c2c(sc3c2CCCC3)N1` (stereo unspecified), the activation was 6.88%.
The result for `COc1ccccc1N1CCN(/N=C\C(Br)=C\c2ccccc2)CC1` reads 0.45%; that for `Cc1nc2ccccc2cc1OCc1ccc(F)cc1`, 4.08%; that for `Cc1cccc(OP(=O)(Nc2c(C)n(C)n(-c3ccccc3)c2=O)Oc2cccc(C)c2)c1`, 2.47%.
The result for `COc1ccc(-c2nnc3ccc(SCc4ccccc4)nn23)cc1` reads 3.96%; that for `CCc1ccc(NC(=O)C(=O)N/N=C(\C)CC(=O)NCCOC)cc1`, 0.12%; that for `Cc1cc(C)cc(C(=O)N(CCc2ccccc2)C2=CC3CCC(C2)N3C)c1` (stereo unspecified), 0.55%.
For the compound `CCOc1ccc(Br)cc1S(=O)(=O)Nc1cccc(S(=O)(=O)N(CC)CC)c1`, the activation was -0.46%.
As for `O=C(C1CCN(C2CCN(Cc3ccc4cc(F)ccc4n3)CC2)CC1)N1CCCC1`, the activation was 3.24%.
`O=C(OCc1cc(Cl)ccc1OC(F)F)c1cccnc1`: the activation is 0.24%.
The result for `CCCCC1N2CC3([N+](=O)[O-])CN1CC([N+](=O)[O-])(C2)C3(C)C` (stereo unspecified) reads 3.26%; that for `CCc1nnc(NS(=O)(=O)c2ccc(NS(=O)(=O)c3ccccc3)cc2)s1`, -4.6%; that for `CCN(CC)S(=O)(=O)c1ccc(Cl)c(C(=O)NC(C)C(c2cccs2)N2CCCC2)c1` (stereo unspecified), 5.06%.
For the compound `CC(OC(=O)CNS(=O)(=O)/C=C/c1ccccc1)C(=O)Nc1ccc(S(=O)(=O)N2CCCC2)cc1` (stereo unspecified), the activation was -1.83%.
The result for `CCN(CC)CCCNC(=O)CCc1ccccc1` reads 4%.
In the case of `CCOC(=O)CNC(=O)CSc1ccc2nnc(-c3cccnc3)n2n1`, the activation is -2.1%.
On to `COc1cccc(NC(=O)Cn2c3ccccc3c3nc4n(c(=O)c32)CCS4)c1`, for which the activation was 3.77%.
As for `CCOC(=O)c1sc(-c2cccc([N+](=O)[O-])c2)cc1N`, the figure is 10%; as for `Cc1cc(C)cc(N(CC(=O)NCCSCc2ccco2)S(C)(=O)=O)c1`, 5.41%; as for `O=C(NCc1cccs1)c1ccc(Br)o1`, 1.17%.
For `COc1cc(/C=C/C2=CC(C)(C)NC(=S)N2)cc(OC)c1OC`, the activation is -3.19%.
The result for `CN1CCN(c2ccc(S(=O)(=O)Nc3ccccc3)cc2[N+](=O)[O-])CC1` reads 8.11%.
The result for `CCCCn1nc(C(=O)Nc2ccc(S(=O)(=O)Nc3ncccn3)cc2)c2ccccc2c1=O` reads 2.84%; that for `Cn1c(C(=O)OC(C(=O)NC2CCCCC2)c2ccccn2)cc2sccc21` (stereo unspecified), 0.71%; that for `CC(=O)c1sc2nc(SCC(=O)N3CCCCC3)[nH]c(=O)c2c1C`, 32.9% (active).
`CCN(/N=C/c1ccc(N(C)C)cc1)c1nc2ccccc2[nH]1`: the activation was 16.6%.
Take `CCN(CC)c1ccc2oc(=O)c(C)nc2c1`: the activation is 30.3% (active).
Consider `CN(C)c1ccc(C(=S)N2CCN(C(=S)Nc3ccc(Cl)cc3)CC2)cc1`, for which the activation is 2.08%.
The result for `Cc1cnc(C(=O)N2CCCC(C(=O)c3ccc(C(F)(F)F)cc3)C2)cn1` (stereo unspecified) reads -0.94%; that for `O=C(Nc1ccc2c(c1)CCC2)c1ccc(Br)s1`, 0.47%.
Regarding `C=CCNC(=O)CSc1nc2sc(C)c(C)c2c(=O)[nH]1`, the activation is -3.68%.
As to `Cn1nnnc1SCC(=O)Nc1nc2ccccc2s1`, the activation was -4.08%.
Regarding `CC(C(=O)O)n1cnc2sc3c(c2c1=O)CCCC3` (stereo unspecified), the activation was 4.24%.
`COc1ccc(/C(O)=C2\C(=O)C(=O)N(Cc3ccco3)C2c2ccc(OC)cc2OC)cc1` (stereo unspecified): the activation was 8.22%.
As to `O=C(O)CCS(=O)(=O)c1ccc(-c2ccccc2)cc1`, the activation was -2.87%.
With `Cc1ccc(C2=NN(C(=O)COc3ncnc4ccccc34)C(c3ccco3)C2)cc1` (stereo unspecified), the activation is 6.22%.
As to `CCOC(=O)c1ccc(COC(=O)CCc2nc(-c3ccccc3)c(-c3ccccc3)o2)cc1`, the activation was -0.63%.
The result for `COCCn1c(Cc2cccn2C)nnc1SCC(=O)Nc1nccs1` reads 4.15%; that for `N/C(=N\OC(=O)c1ccc([N+](=O)[O-])cc1)c1ccccn1`, -2.22%; that for `O=C(C1=C[C@H](c2ccc(C(F)(F)F)cc2)C[C@H](OCc2ccc(CO)cc2)O1)N1CCN(Cc2ccccc2)CC1`, 5.31%.
As for `CCCOc1ccc(N/C=C/C(=O)C(C)(C)C)cc1`, the activation is 0.22%.
For `CCN(CC(=O)NCc1cccs1)C(=O)c1ccccc1F`, the activation was 1.34%.
As for `CCOC(=O)C1CCN(C(=O)Cn2cc(C#N)c3ccccc32)CC1`, the activation is 13.8%.
The result for `Cc1ccccc1C1=N/C(=C/c2cccnc2)C(=O)O1` reads 5.51%; that for `CNC(=S)N1N=C(c2ccccc2)CC1c1ccc(Br)cc1` (stereo unspecified), 34.4% (active); that for `O=C(CNC(=O)C(c1ccccc1)c1ccccc1)N/N=C\c1ccc2c(c1)OCO2`, -7.73%.
Turning to `Cn1c(-c2sc3cc(C(F)(F)F)cnc3c2-c2ccccc2)n[nH]c1=S`, the activation was 50% (active).
On to `CN1CCN(C(=O)/C(=C\c2cccs2)NC(=O)c2cccs2)CC1`, for which the activation is -1.89%.
As to `Cc1ccccc1NC(=O)C(C)c1ccc(-c2ccccc2)c(F)c1` (stereo unspecified), the activation is -1.23%.
On to `CCS(=O)(=O)Nc1cccc(-c2cc(-c3ccccc3)c3cc(C)ccc3n2)c1`, for which the activation is -3.81%.
The result for `CC(C)NC(=O)CSc1ccccc1C(=O)NCc1ccc2c(c1)OCO2` reads -3.43%; that for `Cc1nc2ccccn2c1C(=O)NN=C1CCN(C)CC1`, -4.87%.
On to `O=C1C2C3C=CC(C4CC34)C2C(=O)N1c1nccs1` (stereo unspecified), for which the activation was -3%.
Regarding `COc1cc(C)c(S(=O)(=O)N2CCOCC2)c(C)c1C`, the activation is -6.91%.
As for `Cc1ccc(NC(=O)c2sc3nc(N)c(C#N)cc3c2N)cc1`, the figure is 1.84%.
Regarding `Cc1ccc2[nH]c3c(=O)n(Cc4ccccn4)cnc3c2c1`, the activation was 8.8%.
Regarding `CCc1nnc(NC(=O)[C@@H](NC(=O)c2cccc(C)c2)C(C)C)s1`, the activation was -2.92%.
For the compound `COc1cc(CNCCN(C)C)ccc1OCc1c(F)cccc1Cl`, the activation was 2.34%.
For `COC(=O)c1cc(C(=O)OC)cc(N2C(=O)CC(N3CCN(c4ccccc4)CC3)C2=O)c1` (stereo unspecified), the activation was -12.5%.
For the compound `COc1ccc(-n2nc3c(c2NC(=O)c2ccc(N4C(=O)CCC4=O)cc2)CSC3)cc1`, the activation was 2.03%.
Regarding `COc1cc(NS(=O)(=O)c2ccc(NC(=O)c3ccc(S(=O)(=O)N4CCCCC4)cc3)cc2)ncn1`, the activation is -0.22%.
In the case of `CC(=O)N/N=C(\C)c1ccc(Br)cc1Br`, the activation is -1.47%.
In the case of `CC(C)(C)c1ccc(/C=C/C(=O)Nc2ncccn2)cc1`, the activation is -0.41%.
Turning to `NNC(=O)C1CC(O)CN1S(=O)(=O)c1ccc(Cl)cc1` (stereo unspecified), the activation was 8.66%.
Take `COc1ccc(OC)c(CNC(=O)c2cc(=O)[nH]c3ccc(S(=O)(=O)N4CCCC4)cc23)c1`: the activation is 1.02%.
